Screens from PubChem BioAssay.
A selection: hits, their analogues and other compounds. The true share with any hit is near 4.6%.
TRb SRC2 PPI – disrupts binding of human TR beta to SRC2 | P10828 | TRbeta-SRC2 peptide binding, fluorescence polarization; receptor liganded with 1 µM T3 | Potency, µM (doses to about 106 µM), without a hit: top-dose activity change, negative = inhibition, most hits filed as inhibitors | 280,000 tested, 0.065% active | AID 1469;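 further: potency means the concentration at half of the fitted maximal effect; plate controls were bound peptide for no effect and peptide without receptor for full effect; nearly all actives have a fitted effect of over 50% in size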
Target sequence (P10828 whole entry, looked up): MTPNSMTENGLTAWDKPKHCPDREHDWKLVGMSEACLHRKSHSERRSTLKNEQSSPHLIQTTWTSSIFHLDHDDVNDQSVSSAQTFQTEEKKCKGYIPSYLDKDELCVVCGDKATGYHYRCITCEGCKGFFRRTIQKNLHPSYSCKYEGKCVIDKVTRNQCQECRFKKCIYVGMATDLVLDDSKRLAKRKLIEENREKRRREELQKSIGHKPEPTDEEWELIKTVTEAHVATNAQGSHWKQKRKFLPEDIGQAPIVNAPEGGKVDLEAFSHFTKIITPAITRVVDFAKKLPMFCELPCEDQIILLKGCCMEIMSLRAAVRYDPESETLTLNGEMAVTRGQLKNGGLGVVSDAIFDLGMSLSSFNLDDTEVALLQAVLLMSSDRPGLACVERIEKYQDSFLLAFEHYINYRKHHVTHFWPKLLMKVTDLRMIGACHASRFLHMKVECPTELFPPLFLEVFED
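Human TRb LBD (0.6 uM) plus Texas Red-labeled SRC2 peptide (20 nM), 1uM T3, 5% DMSO, 5 hr at ambient temperature. Decreased polarization (555/632 nm) flags inhibition; data normalized to free and bound peptide controls.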
Tau fibril ThT – blocks human tau fibril formation measured by thioflavin T. P10636. Potency, µM (doses to about 57.4 µM), without a hit: at the top dose activity, negative = inhibition, usual class: inhibitors. 270,000 tested, 2.1% active. recombinant tau K18 P301L, heparin-induced fibrillization, ThT fluorescence; further: potency means the concentration at half of the fitted maximal effect; nearly all actives have a fitted effect of over 55% in size
Target sequence (P10636 561-689 P618L limits assumed): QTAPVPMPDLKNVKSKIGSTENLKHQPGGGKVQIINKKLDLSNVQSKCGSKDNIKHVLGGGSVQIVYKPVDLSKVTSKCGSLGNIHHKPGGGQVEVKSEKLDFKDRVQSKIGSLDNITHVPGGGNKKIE
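Aggregation was driven by heparin (20 uM final) acting on recombinant tau […] bearing P301L in 100 mM sodium acetate pH 7; fibrils were detected with Thioflavin T.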
PNC assembly inh – perinucleolar compartment assembly inhibition; PC3M PTB-GFP, PNC prevalence imaging, 16 h; active compounds read low; 140,000 tested, 3.1% active; activity change (PNC), negative = inhibition, % at 10 µM;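 active means readout at or below -70, meaning at least 70% loss of cells showing the perinucleolar compartment, a nuclear body marking cancer cells; inconclusive means readout between -30 and a set limit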;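 further: plate controls were DMSO wells for no effect and camptothecin positive control wells for full effect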
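Read-out is percentage of cells bearing a perinucleolar compartment, from automated 20x imaging of fixed, Hoechst-stained PC3M PTB-GFP cells. Cells were seeded 4 h, then exposed 16 h to compound (23 nl of library stock) in duplicate plates.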
Tau fibril FP – tau fibrillization inhibition (FP); P10636; K18 P301L tau heparin fibrillization, Alexa594 FP, 6 h; Potency, µM (titrated, usually from 57.7 µM), without a hit: at the top dose activity, negative = inhibition, most hits filed as inhibitors; 280,000 tested, 0.39% active; further: potency means the concentration at half of the fitted maximal effect; nearly all actives have a fitted effect of over 55% in size
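K18 P301L tau (15 uM unlabeled/0.24 uM Alexa 594-labeled, final) + compound + heparin 20 uM final; 100 mM NaOAc pH 7; 6 hr 37 C; ThT 30 uM final added, 1 hr RT; FP ex 555/em 632 nm.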
TR SRC2 fluor cs – Texas Red fluorescence interference in TRb-SRC2 counter-screen | TRb/SRC2 Texas Red total fluorescence interference | Potency, µM (highest dose often 106 µM), without a hit: top-dose fluorescence change, negative = quenching | 280,000 tested, 0.29% active | AID 1479; active means well fitted curve in either direction with a large enough effect; inconclusive means small, poorly fitted or top-dose-only effect; further: potency means the concentration at half of the fitted maximal effect
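Human TRb ligand-binding domain at 0.6 uM with 20 nM Texas Red SRC2 peptide in Tris buffer containing 1 uM T3 and 5% DMSO, incubated with compound 5 h at ambient temperature. Total fluorescence (555/632 nm) calculated as parallel + 2 × perpendicular.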
Tau fluor cs – counter-screen for tau fibril formation inhibitors | AID 1463 | tau K18 P301L Alexa594 fluorescence, heparin fibrillization | Potency, µM (series often up to 57.7 µM), for inactives: at the top dose activity change, negative = decrease | 280,000 tested, 0.93% active; further: potency means the concentration at half of the fitted maximal effect; nearly all actives have a fitted effect of over 55% in size
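Human tau K18 P301L (15 uM unlabeled, 0.24 uM Alexa 594-labeled) in 100 mM sodium acetate pH 7 with 20 uM heparin, 6 hr at 37 C. ThT 30 uM added, 1 hr ambient; Alexa 594 FP and total fluorescence read at 555/632 nm.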
* hit, by the source's call; u = inconclusive; x = not tested or not shown; ! = a repeat was not active; [ ] = dose if it differs, or a comment. Unless noted, the call rests on the fitted dose curve; in most records, active means well fitted curve in the direction sought with a large enough effect; inconclusive means small, poorly fitted or top-dose-only effect, or another doubt; inactive means no such curve, though single readings can be large; an effect the other way counts as inactive or inconclusive. Unless noted, on the % scale 0 is the no-effect control and ±100 the full control effect.

SMILES	TRb SRC2 PPI	Tau fibril ThT	PNC assembly inh	Tau fibril FP	TR SRC2 fluor cs	Tau fluor cs
Clc1cccc(Nc2nc(-c3ccncc3)nc3ccccc23)c1	-1.0%	-8.1%	x	-11.1%	-0.7%	-21.9%
Cc1onc(-c2ccccc2)c1C(=O)N1CCCc2ccccc21	-6.7%	-5.2%	2.5	9.8%	-3.8%	-2.4%
Cc1c(N=Cc2c(O)n(Cc3ccco3)c(=O)c3ccccc23)c(=O)n(-c2ccccc2)n1C	-1.0%	u	-100.0*!	8.4%	-5.6%	u
O=C(Nc1ccccc1C(F)(F)F)C1CC(=O)N(c2ccccc2F)C1 (stereo not given)	-12.7%	6.2%	-80.8*	3.4%	0.0%	12.0%
CN(Cc1ccco1)C(=O)c1c[nH]c2ccc(S(=O)(=O)Nc3ccc4c(c3)OCCO4)cc2c1=O	-7.3%	-6.3%	37.3	2.9%	-3.4%	-7.8%
c1ccc(-c2nc(-c3cccs3)[nH]c2-c2ccccc2)cc1	-7.5%	6.9%	35.7	-0.1%	-0.1%	u
Cc1cc(C)cc(Nc2cc(C(=O)NCc3ccccc3)c3ccccc3n2)c1	5.5%	-12.8%	x	u	-1.3%	3.55µM*[quencher]
COc1ccc(OC)c(NC(=O)C2CCN(Cc3cnn(-c4ccccc4)c3-n3cccc3)CC2)c1	-15.6%	-21.2%	-87.8*	5.5%	-2.6%	-21.7%
CCOc1cc(/C=C2\SC(=S)N(Nc3ccccc3)C2=O)ccc1O	u	11.2µM*	-22.9	1.4%	28.3%	12.6µM*[quencher]
CCCCC(=O)Nc1nc(C)c(-c2csc(Nc3cc(Cl)ccc3OC)n2)s1	-12.7%	u	11.3	-3.9%	12.9%	u
Cc1ccc(C(=O)Nc2ccc3nc(N4CCCCC4)cc(C)c3c2)cc1F	2.1%	10.8%	x	0.6%	0.8%	3.6%
C=CCSc1nnc2nc3[nH]c4c(C)cccc4c3nn12	-0.5%	15.8µM*	32.8	8.2%	-6.7%	-15.1%
COCCN1CN(S(=O)(=O)c2ccc(Cl)cc2)c2nc3ccccc3nc21	1.7%	-8.7%	u	u	-4.6%	u
CC(=O)N1CCC(=NNc2nc3ccccc3[nH]2)CC1	0.9%	u	x	-5.9%	-2.0%	-26.4%
O=C(Nc1c(C(=O)O)[nH]c2ccccc12)NC1CCCCC1	-3.7%	u	-100.0*	-4.0%	-0.2%	-25.7%
COc1cc(NC(=S)NC(=O)c2ccc(C(C)(C)C)cc2)ccc1NC(=O)c1cccs1	-2.9%	-17.4%	-115.1*	1.6%	11.5%	-20.3%
CC(C)CN(Cc1c(O)ccc2ccccc12)CC(C)C	5.7%	u	x	-0.7%	-0.4%	u
CCN(CC)CCNC(=O)c1ccc(NC(=O)/C=C/c2cc(OC)c(OC)c(OC)c2)cc1	7.2%	-3.9%	x	-2.3%	-2.6%	-9.8%
Nc1[nH]c(=O)[nH]c(=O)c1N=Nc1cccc(Cl)c1	2.4%	7.4%	x	0.5%	-5.1%	0.3%
CS(C)(=O)=NS(=O)(=O)c1ccc(Cl)cc1	-9.9%	-7.2%	2.5	6.6%	-1.5%	-2.1%
O=C1/C(=C\c2ccco2)CCC/C1=C\c1ccco1	8.9%	17.8µM*	57.0	u	-0.3%	-25.6%
O=C(c1cccs1)N1N=C(c2ccccc2)CC1c1ccccc1 (stereo not given)	-4.1%	-15.6%	-104.8*	0.2%	-3.6%	-13.9%
COc1ccc(C(=O)COC(=O)c2ccc(N(C)C)cc2)cc1	1.0%	u	x	-5.0%	1.5%	-1.8%
CCOc1ccc(NS(=O)(=O)c2ccc3[nH]cc(C(=O)NCc4ccco4)c(=O)c3c2)cc1	1.1%	10.5%	x	15.8µM*	0.1%	u
COC(=O)c1sc(NC(=O)c2cc(-c3ccccc3)nc3ccccc23)c(C#N)c1C	6.7%	28.2µM*	18.8	u	0.8%	u
SMILES	TRb SRC2 PPI	Tau fibril ThT	PNC assembly inh	Tau fibril FP	TR SRC2 fluor cs	Tau fluor cs
CCOC(=O)c1c(C)[nH]c(C)c1C(=O)CN1C(=O)NC(CC(C)C)C1=O (stereo not given)	-3.2%	-4.2%	-94.3*	8.5%	1.2%	-3.5%
N#CC1=C(N)n2c(s/c(=C\c3ccco3)c2=O)=C(C#N)C1c1ccco1 (stereo not given)	-24.4%	20µM*	0.3	u	u	-27.2%
O=[N+]([O-])c1ccc2[nH]c(O)c(N=NC(=S)Nc3cccnc3)c2c1	-0.9%	2.24µM*	x	12.2%	-24.2%	u
CCN1C(=O)C(O)(CC(=O)c2ccc(-n3cccc3)cc2)c2ccccc21 (stereo not given)	-5.8%	0.0%	-100.0*	5.1%	-3.7%	1.8%
O=C1c2ccccc2-c2c1cccc2C(=O)N1CCCCC1	3.5%	-10.9%	8.0	-2.9%	-2.0%	-12.2%
CC(C)C(=O)Nc1cccc(NC(=S)NC(=O)c2ccc([N+](=O)[O-])cc2)c1	1.8%	u	19.4	1.0%	-3.4%	-18.1%
Cc1ccc(CNc2ccc(O)cc2)cc1	28.2µM*	3.55µM*	-20.9	8.91µM*	23.0%	u
COC(=O)c1sc2nc(-c3ccco3)ccc2c1N	-16.1%	7.08µM*	-6.4	0.5%	u	u
COc1ccc2c(c1O)C(=O)c1ccccc1C2=O	2.6%	u	x	9.8%	0.5%	-5.0%
COCCCNC(=O)c1c[nH]c2ccc(S(=O)(=O)N3CCC(C)CC3)cc2c1=O	4.8%	1.9%	x	u	-1.4%	-29.0%
CCc1ccc(OCC(=O)N2c3ccccc3CCc3ccccc32)cc1	7.0%	u	1.3	13.5%	-2.3%	-6.7%
Cc1ccc2c(=O)cc(C(=O)Nc3nnc(C)s3)oc2c1	-8.6%	-16.0%	x	-13.7%	-6.8%	-14.6%
COC(=O)N/N=C/c1ccc([N+](=O)[O-])o1	-4.3%	-3.5%	12.7	-0.6%	-2.5%	-1.6%
O=C1CCCC2=C1Sc1ccc(Cl)cc1N2	-0.9%	6.31µM*	x	14.8%	-4.0%	-15.1%
O=[N+]([O-])c1ccc(N/N=C/c2cn(-c3ccccc3)nc2-c2ccccc2)cc1	3.5%	7.94µM*	u	7.1%	0.1%	7.94µM*[quencher]
COc1ccc(NC(=O)CN2CCCCC2)c([N+](=O)[O-])c1	-5.3%	-15.1%	-90.4*	-1.1%	0.9%	-11.2%
S=C(Nc1ccccc1)N1CCC(C2CCN(C(=S)Nc3ccccc3)CC2)CC1	1.1%	-9.3%	x	0.1%	-2.0%	-3.3%
COc1ccc(N(C(=O)c2ccco2)S(=O)(=O)c2cccc([N+](=O)[O-])c2)cc1	5.3%	-27.3%	69.5	5.1%	-1.0%	-28.7%
C=CCNC(=O)Cc1c(OC)ccc2cc(Br)ccc12	-7.2%	-3.2%	x	5.5%	-4.1%	-3.7%
COc1ccc(N2CCN(c3ncnc4nc[nH]c34)CC2)cc1	-3.2%	17.8µM*	-24.3	11.0%	-1.5%	-24.3%
COc1cccc(OCCNC(=O)c2ccccc2Sc2ccccc2C#N)c1	-1.6%	-11.9%	-29.8	-5.4%	7.5%	-14.2%
C=CCNc1nc(Cl)ncc1F	-3.5%	-2.4%	-119.3*	-2.2%	-0.2%	-6.4%
